USP2a inh: blocks human ubiquitin-specific protease USP2a; AID 463254; 0.01% of 330,000 active; O75604; Potency, µM (top dose mostly 38.3 µM), for the others: top-dose activity change, negative = inhibition, actives largely listed as inhibitors; USP2 core, Ub-CHOP2 coupled fluorogenic reporter, 485/531;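 further: potency means the concentration at half of the fitted maximal effect; plate controls were DMSO wells for no effect and full inhibition by NEM control for full effect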
Target sequence (O75604 whole entry, looked up): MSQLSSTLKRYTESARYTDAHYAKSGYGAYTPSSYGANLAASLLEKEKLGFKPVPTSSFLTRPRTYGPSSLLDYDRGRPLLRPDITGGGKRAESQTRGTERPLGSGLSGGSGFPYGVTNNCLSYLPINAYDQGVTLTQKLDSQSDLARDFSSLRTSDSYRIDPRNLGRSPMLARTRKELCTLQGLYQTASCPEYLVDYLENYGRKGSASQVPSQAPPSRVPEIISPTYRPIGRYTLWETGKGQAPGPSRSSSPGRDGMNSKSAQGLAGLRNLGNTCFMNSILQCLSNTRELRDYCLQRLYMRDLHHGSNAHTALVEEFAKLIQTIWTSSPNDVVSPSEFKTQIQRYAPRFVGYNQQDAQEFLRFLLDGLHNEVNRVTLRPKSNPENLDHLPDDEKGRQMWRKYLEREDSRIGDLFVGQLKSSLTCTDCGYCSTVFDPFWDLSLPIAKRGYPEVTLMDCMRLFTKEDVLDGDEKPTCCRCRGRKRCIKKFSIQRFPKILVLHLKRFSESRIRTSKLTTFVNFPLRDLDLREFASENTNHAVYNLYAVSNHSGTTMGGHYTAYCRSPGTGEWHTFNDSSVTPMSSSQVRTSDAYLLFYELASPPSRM
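Cell-free coupled assay: 10nM USP2 core preincubated 30min RT with compound in Tris-HCl pH 8.0/CaCl2/CHAPS buffer, then 25nM Ub-CHOP2 and 25nM reporter substrate; fluorescence (Ex 485/Em 531) read after 60min RT, normalized to NEM inhibition, concentration-response curves fitted.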
Integrin act MD: integrin-mediated muscular dystrophy alleviation activation. Potency, µM (series often up to 38.3 µM), inactives show at the highest dose activation, usual class: activators. 0.064% of 350,000 active. alpha7betagal myoblasts, beta-gal FDG fluorescence, 48 h;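 further: potency means the concentration at half of the fitted maximal effect; 100% = response of the positive control SU9516; nearly all actives have a fitted effect of over 60% in size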
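alpha7betagal+/- myoblasts (passage 13, 250/well) treated 48 h at 37C with compounds at 1:260 dilution of DMSO stock. Lysed, then beta-galactosidase activity read as FDG fluorescence (ex 480/em 540) after 30 min, with pre-read for autofluorescence.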
IL2 activator: IL-2 activation; IL-2 activation reporter assay, cell-based qHTS; stimulated with anti-CD3/CD4/CD28 beads; in transgenic mouse T cells; activation, % (series mostly up to about 46 µM); 0.065% of 360,000 active; AID 652025; in the data active means activation above about 50%; inconclusive means mostly about 30% to 49%; further: 0% is about no effect
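Using fluorescent plate cytometry, EGFP and DsRed are detected in transgenic mouse T cells stimulated 18 h at 37 degrees C with antibody-coated beads after 60 min compound pretreatment.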
Pin1 inh: inhibitors of human Pin1; AID 504891; Q13526; 0.009% of 390,000 active; Pin1 FP peptide displacement, HiFluor488, 10 min; Potency, µM (doses to about 115 µM), for inactives: top-dose activity, negative = inhibition, hits mostly inhibitors; active means well fitted inhibition curve with a large enough effect in the polarisation, with a control signal flat, not every such curve was filed as active; inconclusive means small, poorly fitted or top-dose-only effect, or effect the other way, or a change in a side signal; inactive means no such curve, though single readings can be large or run the other way; the % refers to the polarisation; further: potency means the concentration at half of the fitted maximal effect; on the % scale 0 is the no-effect control and ±100 the full control effect
PKM2 activator: activators of human pyruvate kinase M2; P14618; purified PKM2, Kinase-Glo ATP luminescence, activation; response scale: 0% is enzyme alone, no compound; Potency, µM (top dose mostly 57.5 µM), for the others: at the highest dose activation, actives largely listed as activators; 0.34% of 260,000 active; AID 1631; further: potency means the concentration at half of the fitted maximal effect; on the % scale 0 is the no-effect control and ±100 the full control effect; nearly all actives have a fitted effect of over 55% in size
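hPK-M2, >95% pure; 0.1 mM ADP / 0.5 mM PEP final; imidazole pH7.2 buffer w/ 7 mM MgCl2, 50 mM KCl; 1 h RT; Kinase-Glo lum. Intermediate enzyme activity for dual inhibitor/activator qHTS.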
ClpP mod: qHTS Assay for Activators of ClpP; ATP-dependent Clp protease proteolytic subunit (Bacillus subtilis (strain 168)), P80244; purified B. subtilis ClpP, FRET peptide cleavage, 20 min; Potency, µM (series often up to 57.5 µM), inactives show at the top dose activity change, negative = active; 1.9% of 340,000 active; AID 651965, 2013; active means well fitted falling curve with a large enough effect; inconclusive means small, poorly fitted or top-dose-only effect; inactive means no such curve, though single readings can be large or run the other way; further: potency means the concentration at half of the fitted maximal effect; the source files actives as falling curves though it sought activators and does not explain the sign; nearly all actives have a fitted effect of over 65% in size
Target sequence (P80244 whole entry, looked up): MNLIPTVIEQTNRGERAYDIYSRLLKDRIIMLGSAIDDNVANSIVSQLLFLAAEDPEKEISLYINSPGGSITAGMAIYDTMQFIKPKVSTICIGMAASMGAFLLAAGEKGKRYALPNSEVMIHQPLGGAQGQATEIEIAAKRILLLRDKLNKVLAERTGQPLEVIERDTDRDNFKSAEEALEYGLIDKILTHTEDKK
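Buffer: 100 mM Tris/HCl pH8, 100 mM KCl, 0.05% low protease BSA, 2.5% glycerol, 0.01% Tween-20. ClpP 10 microg/mL final; 20 min RT; delta FRET normalized to ADEP and DMSO controls.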
Starred values were filed as active, the others as inactive; u = inconclusive; x = no result shown; [ ] = dose if it differs, or a comment. Sampled rows, rich in hits. Any-hit rate of the full collection: about 1.9%. Unless noted, the call rests on the fitted dose curve; in most records, active means well fitted curve in the direction sought with a large enough effect; inconclusive means small, poorly fitted or top-dose-only effect, or another doubt; inactive means no such curve, though single readings can be large; an effect the other way counts as inactive or inconclusive.

SMILES | USP2a inh | Integrin act MD | IL2 activator | Pin1 inh | PKM2 activator | ClpP mod
CCCCC1OC23CCCCC2C(C#N)(C#N)C1(C#N)C(=N)O3 (stereo unspecified) | 9% | -23% | 1 | u | 5% | -85%
O=C1CCC2=C1C(c1ccccc1Cl)N=C(Nc1nc3ccccc3o1)N2 (stereo unspecified) | x | x | x | 5% | x | x
Cc1[nH]n2c(=O)c3c(nc2c1-c1ccc(Cl)cc1)CCC3 | -1% | -12% | 0 | -2% | -11% | 25µM*
CCCCc1n[nH]c2c1/C(=N/O)CC(c1ccccc1)C2 (stereo unspecified) | -13% | 14% | 1 | 1% | -14% | 18µM*
CN(C)c1ccc(/C=C2\C=Cc3cc([N+](=O)[O-])ccc32)cc1 | x | x | x | x | x | 1%
Cc1ccc(-c2cc(C(F)(F)F)c(C#N)c(SCCC#N)n2)o1 | 0% | -5% | 1 | -25% | -9% | 4.5µM*
COc1cccc(CNC(=O)C2CCN(S(=O)(=O)c3ccccc3)CC2)c1 | 1% | 8% | 1 | -10% | 25µM* | -2%
Cc1ccccc1NC(=O)c1nc(SCc2ccccc2F)ncc1Cl | x | x | x | x | x | -9%
O=C(CN1C(=O)C(=O)N(CCC2=CCCCC2)C1=O)c1c[nH]c2ccccc12 | 2% | -15% | 1 | 1% | x | 11µM*
CC(C)CNc1oc(-c2ccco2)nc1C#N | 1% | 4% | -1 | -2% | 2% | 18µM*
Cn1cnc([N+](=O)[O-])c1Sc1nc(N)nc2c1ncn2Cc1ccccc1 | x | -41% | -1 | -6% | x | 32µM*
Cc1c(C)n(Cc2ccccc2)c2ccc(C(=O)NCCc3ccccc3Cl)cc12 | x | x | x | u | x | 16µM*
C=CCn1c(CCC(=O)O)ccc1-c1ccccc1 | 0% | 2% | 0 | 7% | 6% | 28µM*
COC(=O)c1cc2oc3ccccc3c2n1CC(=O)N1CCCc2ccccc21 | 0% | 33% | 0 | 7% | 1% | 8.9µM*
COc1ccccc1CC(=O)NO | x | x | x | x | x | 0%
CCOc1ccc(C2C=C(c3cccc(OC)c3)Nc3nnnn32)cc1 (stereo unspecified) | x | x | x | -4% | x | -11%
N#Cc1nc(NCC2CC2)nc(Nc2ccccc2)n1 | x | x | x | 2% | x | x
CC(C)Cc1nc2oc3c(NCc4cccnc4)ncnc3c2c2c1CCC2 | 0% | -16% | -1 | -3% | -4% | 18µM*
Nc1c(Cl)cc(/C=C2\C=Cc3ccccc32)cc1Cl | x | x | x | x | x | -1%
CCOc1ccc(N=Cc2ccc3ccccc3c2)cc1 | 0% | 42% | 0 | 0% | -2% | -2%
N#CC1=C(N)N(c2ccccc2)C(c2ccco2)C1(C#N)C#N (stereo unspecified) | 2% | -7% | 0 | -1% | 5% | 14µM*
COc1cc(C(c2nnnn2C(C)(C)C)N2CCN(c3nc4ccccc4s3)CC2)ccc1O (stereo unspecified) | 0% | -2% | 1 | -4% | 25µM* | -2%
COc1ccc(-c2nnc(SCC(=O)NC3CCCC3)nc2-c2ccc(OC)c(OC)c2)cc1OC | x | x | x | -1% | x | u
CCC(C(=O)NCc1ccco1)N(C(=O)CNS(=O)(=O)c1ccc(C)cc1)c1ccccc1OC (stereo unspecified) | 0% | 7% | -2 | 14% | -2% | 32µM*
O=S1(=O)c2ccccc2N=NN1Cc1ccc(Cl)c(Cl)c1 | x | x | x | x | 26% | x
SMILES | USP2a inh | Integrin act MD | IL2 activator | Pin1 inh | PKM2 activator | ClpP mod
COc1ccc(CNc2nc3ccccc3c3nc(-c4ccccc4)nn23)cc1 | x | x | x | 8% | x | 28µM*
O=c1oc2c(-c3cccc(F)c3)cc(O)cc2s1 | 5% | 4µM* | -1 | -3% | -1% | -17%
COc1ccc2[nH]c(=O)c(CN(CC3CCCO3)C(=O)Nc3ccc(F)cc3)cc2c1 (stereo unspecified) | -1% | -16% | -4 | -2% | -3% | 16µM*
CC(=O)c1ccc(NC(=O)c2cnn3c2NC(=C2CC2)C=C3C(F)F)cc1 | x | x | x | x | x | -5%
Cc1cccc(NS(=O)(=O)c2ccccc2)n1 | -1% | -8% | -1 | -6% | 14% | 20µM*
O=C(Nc1nccs1)c1cccnc1Cl | -9% | 33% | 0 | 1% | x | -2%
CC(C)(C)c1ccc(NC(=O)COC(=O)c2ccccc2OCC(=O)Nc2ccc(Br)cc2)cc1 | x | x | x | x | x | -3%
CC(=O)Nc1ccccc1OCC(=O)NCCc1ccc(Cl)cc1Cl | 3% | -6% | -1 | 2% | 5% | 32µM*
CC1=C(C(=O)Nc2cc(C)ccn2)C(c2ccc(C)cc2)C2=C(CCCC2=O)N1 (stereo unspecified) | -2% | 20% | -2 | -3% | -5% | 28µM*
CN(c1ccccc1)c1ccc(CNc2nn3c(=O)c4ccccc4nc3s2)cc1 | x | x | x | -1% | x | x
CCOC(=O)c1ccc2c(c1)N(Cc1ccc(F)cc1Cl)C(=O)c1ccccc1S2(=O)=O | x | x | x | 20% | x | -4%
COC(=O)C1[C@H]2SC(C)(C)C(C(=O)OC)N2C(=O)N1Cc1ccccc1 (stereo partly specified) | x | x | x | x | x | 0%
Cc1ccc(-c2cc(-c3ccc(C)o3)nc(N)c2C#N)cc1 | 2% | -42% | -1 | u | u | 22µM*
CCc1nc2n[nH]c(N)c2c2c1CSC(C)(C)C2 | 1% | -15% | -2 | -1% | -11% | 1%
O=C1S/C(=C/c2ccc(N3CCOCC3)o2)C(=O)N1Cc1c(F)cccc1Cl | 4% | -20% | 13 | u | u | 1%
Nc1nonc1-n1nnc(C(=O)N/N=C/c2ccc3c(c2)OCO3)c1-c1ccccc1 | 3% | -55% | 1 | 15% | 1% | x
Cc1ccc(S(=O)(=O)Nc2ccccc2C(=O)NCC2CCCO2)cc1 (stereo unspecified) | 1% | -8% | 0 | 16% | 0% | u
CCOC(=O)c1sc(NC(=O)Nc2cccc(Cl)c2)cc1C | 3% | -60% | -5 | 2% | -2% | 32µM*
c1ccc(-c2nc(-n3nc4ccccc4n3)nc3ccccc23)cc1 | 3% | 0% | -1 | 20% | -2% | 35µM*
CC(C)C(=O)Nc1ccc([N+](=O)[O-])cc1Br | 3% | 16% | -2 | -12% | -7% | 35µM*
CCC(C)NC(=O)CCCCCn1c(=O)[nH]c2cc(OC)c(OC)cc2c1=O (stereo unspecified) | 0% | -6% | 0 | -3% | -4% | 28µM*
COc1ccc(NC(=O)CSc2ccc(-c3ccco3)nn2)cc1OC | -1% | -6% | 0 | 2% | 18% | -1%
COc1ccc(C2Nc3ccccc3C(=O)N2Cc2ccccc2C)cc1COc1ccc(NC(C)=O)cc1 (stereo unspecified) | x | x | x | 8% | x | x
CN(c1ccc(/C=C/c2ccccc2)cc1)P1(=O)NCCCO1 (stereo unspecified) | x | x | x | x | x | 4%
CCc1cccc2nc3c(c([Si](C)(C)C)c12)Cn1c-3cccc1=O | x | x | x | x | 0% | x
C[S+](C)CC(=O)c1ccc2ccccc2c1 | x | x | x | x | x | -17%

High-throughput results as filed in PubChem BioAssay.
